# From PubChem BioAssay AID1851 (National Center for Advancing Translational Sciences (NCATS), 2009)
# In all, about 16,000 compounds went through this assay and about 2,600 (16%) were called active. Another 20% or so got no clear call; they are omitted. The list is a sample of the results. Unmarked numbers belong to inactive results. Calls come from the whole dose curve; as a rule, active = well fitted curve in the direction sought with a large enough effect; inconclusive = small, poorly fitted or top-dose-only effect, or effect the other way; inactive = no such curve, though single readings can be large or run the other way.
# Target: Cytochrome P450 2D6 (Homo sapiens) (UniProt P10635)
# Sequence (P10635 whole entry, looked up): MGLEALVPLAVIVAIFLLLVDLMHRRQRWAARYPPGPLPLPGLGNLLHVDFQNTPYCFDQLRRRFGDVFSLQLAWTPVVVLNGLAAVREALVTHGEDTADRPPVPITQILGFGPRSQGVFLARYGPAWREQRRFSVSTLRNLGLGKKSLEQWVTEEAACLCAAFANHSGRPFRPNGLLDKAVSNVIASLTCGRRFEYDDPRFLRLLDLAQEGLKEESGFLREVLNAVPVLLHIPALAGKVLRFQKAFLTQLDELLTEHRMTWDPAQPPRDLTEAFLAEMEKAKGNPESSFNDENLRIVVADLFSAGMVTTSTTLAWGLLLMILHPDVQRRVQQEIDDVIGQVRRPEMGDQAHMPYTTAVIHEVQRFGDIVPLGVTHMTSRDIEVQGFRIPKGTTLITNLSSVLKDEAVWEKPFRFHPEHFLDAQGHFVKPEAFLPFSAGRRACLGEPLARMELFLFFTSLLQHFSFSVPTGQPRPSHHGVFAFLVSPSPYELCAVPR
# Experiment: Cytochrome panel assay with activity outcomes
# Conditions: recombinant CYP, pro-luciferin dealkylation, luminescence, p450-cyp2d6; series mostly up to 57.1 µM
# % is set by controls: 0 for no effect and ±100 for the full control effect.
SMILES,AC50,"activity, negative = inhibition"
COCCn1c(=O)c(-c2cc(F)cc(F)c2)nc2cnc(N3CCN(C)CC3)nc21,inactive,–
CCCC[C@@H]1CN2[C@H](c3ccc(Br)cc3)[C@@H](C)CC[C@H]2C(=O)O1,–,-5.55% [at 11.4 µM]
CCc1cc2c(NCc3ccco3)ncnc2s1,17.8 µM (active),–
CC(=O)Nc1ccc(Sc2ncccc2C(=O)Nc2ccc(F)cc2)cn1,inactive,–
NC(=O)NCc1ccc(Cl)cc1,inactive,–
S=c1[nH]nc(CCc2ccccc2)n1Cc1ccccc1,inactive,–
CCCCOC(=S)NC(=O)c1sc2ccccc2c1Cl,inactive,–
O=C1CCCN1CC(CN1CCOCC1)Sc1nnnn1-c1ccccc1 (stereo not given),inactive,–
COc1ccc(CNc2ncncc2-c2ccc3c(c2)OCO3)c(OC)c1,0.794 µM (active),–
CCCC[C@@H]1C[C@H]1C(NC(=O)c1ccc(-c2ccccc2)cc1)c1ccc(-c2ccccc2)cc1 (stereo not given in full),inactive,–
NC(=O)Cn1c(=O)n(Cc2ccco2)c(=O)c2c3c(sc21)CCCCC3,inactive,–
COc1ccc(C(=O)N2CCC3(CCN(C(=O)Nc4cccc(F)c4)CC3)CC2)cc1,inactive,–
CCOC(=O)C1=C(O)/C(=C\c2ccc(OC)c(OC)c2)N=C1C,inactive,–
NCC[C@H](N)C(=O)O,–,6.66% [at 11.4 µM]
N#Cc1c(-c2ccccc2)nc(-c2ccccc2)[nH]c1=O,inactive,–
COc1cccc(-c2ccc3ncnc(N(C)Cc4ccco4)c3c2)c1,10 µM (active),–
CCOC(=O)C1CCCN(C(=O)CCn2nc(-c3ccccc3)ccc2=O)C1 (stereo not given),inactive,–
CCCNC(=O)OC[C@@H]1O[C@H](CCO/N=C\c2ccc(C(=O)N3[C@H](c4ccc(C)cc4)[C@@H](C)CC[C@H]3C(=O)OC)cc2)C=C[C@@H]1Oc1ccc(OC)cc1,–,9.53% [at 11.4 µM]
CCOc1ccc(CCNC(=O)CCCN2C(=O)c3ccccc3C2=O)cc1OCC,inactive,–
CCC/C=C(\CCC)C(NC(=O)c1ccc(C(F)(F)F)cc1)c1ccccc1 (stereo not given),7.94 µM (active),–
CCOC(=O)N1CCN(C(=O)c2cccn3c(=O)c4cc(Cl)ccc4nc23)CC1,inactive,–
N[C@H](C(=O)O)[C@@H]1[C@@H](C(=O)O)C1(F)F,0.1 µM (active),–
COc1ccc(/C=C/C(=O)Nc2cc(C(F)(F)F)ccc2Cl)cc1,2.82 µM (active),–
COCCN1C(=O)C(=O)/C(=C(/O)c2cccc(OC)c2)C1c1ccco1 (stereo not given),inactive,–
Cc1nnc(SCC2=C(C(=O)O)N3C(=O)[C@@H](NC(=O)Cn4cnnn4)[C@@H]3SC2)s1,inactive,–
CC(C)On1c(SC(C)C)nc2ccccc2c1=O,inactive,–
COc1cc2nc(N(C)CCCNC(=O)[C@@H]3CCCO3)nc(N)c2cc1OC,inactive,–
Cn1nnnc1SCC(=O)Nc1ccccc1[N+](=O)[O-],inactive,–
CC(=O)N1CCN(c2ccc(NC(=O)c3ccc(C)cc3)cc2)CC1,inactive,–
CCC1(c2ccccc2)C(=O)NCNC1=O,inactive,–
